Reference: PubChem BioAssay (NCI)
The panel holds about 83,000 compounds, 20% with a hit somewhere; the sample as a whole holds those more often.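 Percent growth is the endpoint: 0 to 100 indicates growth inhibition (40 means 60% inhibition), 0 means no net growth, and negative values indicate cell death.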 Values without a mark were called inactive. Active and inactive are the calls of the source. Rule for the calls: active = growth percent below 10; inactive = the rest.

How the values were obtained:
Experiment in all cases: NCI-60 one-dose screen, 48 h (100 = growth as untreated, 0 = no growth, -100 = all killed)
Details in all cases: 10 µM unless noted
[1] = tested on: DU-145 prostate
[2] = tested on: K-562 leukemia
[3] = tested on: MALME-3M melanoma
[4] = tested on: MDA-MB-231 breast
[5] = tested on: RXF 393 renal
[6] = tested on: SF-268 CNS
[7] = tested on: SF-295 CNS
[8] = tested on: SF-539 CNS
[9] = tested on: UACC-257 melanoma
[10] = tested on: M14 melanoma

Structure (SMILES) | growth [1] | growth [2] | growth [3] | growth [4] | growth [5] | growth [6] | growth [7] | growth [8] | growth [9] | growth [10]
O=C(CS(=O)c1oc(-c2cccs2)nc1S(=O)(=O)c1ccc(Br)cc1)c1ccccc1 (stereo not given) | 104% | 95.3% | 119% | 105% | 105% | 99.2% | 101% | 87% | 98.8% | 99.5%
CC(C)(C)NC(=O)C(OC(=O)c1cccc(Cl)c1)c1ccc(Cl)cc1 (stereo not given) | 103% | 92.5% | 103% | 112% | 111% | 100% | 98.1% | 95.1% | 97.1% | 94.1%
Cc1ccccc1C(=O)NN | 120% | 104% | 106% | 126% | 118% | 120% | 106% | 114% | 103% | 107%
COc1cc(C(=O)c2cnc(-c3c[nH]c4cccc(C)c34)[nH]2)cc(OC)c1OC | -6.2% (active) | 8.72% (active) | 53.8% | -3.1% (active) | 75.2% | 18.9% | 7.59% (active) | 0.434% (active) | 83.9% | -2.55% (active)
Cc1cc(=O)oc2cc(OC(=O)CN3CCN(C)CC3)ccc12 | 109% | 93.7% | 112% | 101% | 101% | 97.5% | 101% | 98.4% | 109% | 97.9%
COc1cc2cc(Oc3ccc(NC(=O)Nc4ccc(Cl)c(C(F)(F)F)c4)cc3)c(C)nc2cc1OCCN1CCOCC1 | 25.2% | 9.9% (active) | 37.7% | 38.4% | 43.7% | 32.2% | 0.751% (active) | 41.7% | 14.1% | 19.2%
O=[N+]([O-])c1ccc(Oc2nc(Nc3ccc(O[C@H]4CO[C@H]5[C@@H]4OC[C@@H]5O)c(Cl)c3)ncc2F)c(Cl)c1 | 27.3% | 22.2% | 18.6% | 26.8% | 13.6% | 31.6% | 26.4% | 19.5% | 43.9% | 23.9%
COc1cccc(-c2nc(-c3ccc(NS(=O)(=O)c4ccccc4)cc3)[nH]c2-c2ccnc(Br)c2)c1 | 44.3% | 5.37% (active) | 40.2% | 30.1% | -24.5% (active) | 31.4% | 3.83% (active) | 36.6% | 48.7% | 27.1%
CCOC(=O)c1cn2ncnc(Oc3ccc(NC(=O)NCCN4CCN(C)CC4)c(Cl)c3)c2c1C | 81.2% | 10.9% | 28.3% | 72% | 35.8% | 81.4% | 94.8% | 78.5% | -15.9% (active) | -23.7% (active)
Cc1oc2nc[nH]c(=O)c2c1C(=O)/C=C/c1ccc(Br)cc1 | 5.67% (active) | 10.8% | 24.5% | 16.1% | 4.34% (active) | 5.39% (active) | 14.2% | -9.63% (active) | 32.7% | 15.4%
COc1cc(C(=O)/C=C/c2ccc(OCCCCCC[P+](c3ccccc3)(c3ccccc3)c3ccccc3)cc2)cc(OC)c1OC | -1.64% (active) | 0.54% (active) | -37.9% (active) | -15.1% (active) | -47.3% (active) | -6.6% (active) | -23.4% (active) | -86.2% (active) | -21.4% (active) | -55.8% (active)
CCN(CC)CCNC(=O)c1cn2ncnc(Oc3ccc(NC(=O)Nc4ccc(Cl)c(C(F)(F)F)c4)cc3)c2c1C | -53.3% (active) | -79.1% (active) | -81.1% (active) | -94.6% (active) | -36.3% (active) | -64.6% (active) | -87.4% (active) | -93.1% (active) | -83.2% (active) | -83.3% (active)
